Bioassay records from PubChem BioAssay.
Only some compounds are listed: those with a hit (about 19% of all), similar ones and a draw of the others.
DT40 TDP1 no CPT = qHTS for Inhibitors of human tyrosyl-DNA phosphodiesterase 1 (TDP1): qHTS in cells in absence of CPT. DT40 Tdp1-/- hTDP1 cells, no CPT, ATP luminescence, 48 h. Potency, µM (doses to about 46.2 µM), inactives show at the top dose activity change, negative = growth inhibition, hits mostly inhibitors. 420,000 compounds, 15% hits; further: potency means the concentration at half of the fitted maximal effect; on the % scale 0 is the no-effect control and ±100 the full control effect; nearly all actives have a fitted effect of over 55% in size
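A cellular qHTS used chicken DT40 cells lacking endogenous Tdp1 but carrying stably transfected human TDP1. Compounds were applied without camptothecin, and cell growth kinetics were judged by ATP-dependent luminescence after ≥48 hr.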
IL1B secr inh = inhibitors of inflammasome signaling (IL-1 beta secretion); 360,000 compounds, 4.7% hits; activity change, % at 57.5 µM; THP-1 LPS/ATP IL-1B secretion, AlphaLISA, 16 h; active compounds read low; in the data active means activity change below about -50%; inconclusive means mostly about -30% to -49%; further: on the % scale 0 is the no-effect control and ±100 the full control effect
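THP-1 cells pretreated 1 hr with compounds (up to 57.5 uM final), then stimulated with LPS (250 ng/mL final) plus ATP (1.25 mM final); secreted IL-1B measured by AlphaLISA after 16 hr, decreased signal indicating inhibition.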
TDP1 cell CPT = growth inhibition of DT40 Tdp1-/-;hTDP1 cells with camptothecin (screen for TDP1 inhibitors); chicken DT40 Tdp1-/-;hTDP1 cells + 20 nM CPT, ATP luminescence, 48 h; Potency, µM (top dose mostly 46.2 µM), for inactives: at the highest dose activity change, negative = growth inhibition, actives largely listed as inhibitors; 420,000 compounds, 12% hits; further: potency means the concentration at half of the fitted maximal effect; on the % scale 0 is the no-effect control and ±100 the full control effect; nearly all actives have a fitted effect of over 55% in size
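Cell growth measured by CellTiter-Glo luminescence after a minimum 48 h, 37 C compound exposure with 20 nM CPT in Tdp1-knockout DT40 cells stably expressing hTDP1, seeded 400/well; qHTS titration format.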
BCR signal inh = blocks chronic active B-cell receptor signaling | ABC-DLBCL IkBa-CBG/CBR reporter, luminescence ratio, 4 h | Potency, µM (series often up to 46.1 µM), for inactives: at the highest dose activity change, negative = inhibition, most hits filed as inhibitors | 340,000 compounds, 0.05% hits | AID 493014; active means well fitted inhibition curve with a large enough effect in the signal ratio, with a control signal flat, not every such curve was filed as active; inconclusive means small, poorly fitted or top-dose-only effect, or effect the other way, or a change in a side signal; the % refers to the signal ratio;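 further: potency means the concentration at half of the fitted maximal effect; plate controls were basal doxycycline-induced cells for no effect and cells given 10 µM MG132 for full effect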
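Compounds up to 46 uM were incubated four hours with TMD8 cells whose green CBG68 luciferase is fused to IkappaBalpha; red CBR luminescence normalised the signal, and concentration-effect curves were fitted to fusion, red and ratio data.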
SW480 rerep = inducers of DNA re-replication in SW480 colon cancer cells | SW480 DNA re-replication, Hoechst DNA content imaging, 48 h | Potency, µM (series often up to 46.1 µM), for the others: at the highest dose re-replication activation, hits mostly activators | 340,000 compounds, 1.8% hits | AID 624297; further: potency means the concentration at half of the fitted maximal effect; % of control where 0% means no effect; nearly all actives have a fitted effect of over 55% in size
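Cells (250 per well) received 23 nL compound or DMSO by pin tool and were kept 48 hr at 37 C, 5% CO2. Nuclei were then stained with Hoechst for 40 min and scanned for DNA content.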
MCF10A rereplic = DNA re-replication induction in MCF 10a cells | MCF 10A DNA re-replication, Hoechst nuclear intensity, 48 h | Potency, µM (series often up to 46.1 µM), for inactives: at the highest dose activity, positive = re-replication, actives largely listed as activators | 350,000 compounds, 2.9% hits; further: potency means the concentration at half of the fitted maximal effect; % of control where 0% means no effect; nearly all actives have a fitted effect of over 50% in size
* marks the source's active call; other numbers are inactive results; ? = inconclusive; . = not tested or not shown; [ ] = remark or other dose. Unless noted, the call rests on the fitted dose curve; in most records, active means well fitted curve in the direction sought with a large enough effect; inconclusive means small, poorly fitted or top-dose-only effect, or another doubt; inactive means no such curve, though single readings can be large; an effect the other way counts as inactive or inconclusive.

SMILES	DT40 TDP1 no CPT	IL1B secr inh	TDP1 cell CPT	BCR signal inh	SW480 rerep	MCF10A rereplic
Cc1ccc(CSc2ncc(Cl)c(C(=O)NCc3ccccc3)n2)cc1	?	.	-28%	.	.	.
CCn1c(CNc2cccc(Cl)c2)nnc1SCC(=O)OC1CCCCC1	0%	4	2%	?	-3%	-4%
COc1ccc(CNC(=O)C2CC(C)=CCC2C(=O)O)cc1 (centres undefined)	-16%	74	?	4%	-20%	0%
CC(=O)c1ccc(N2CCN(C(=O)CCS(=O)(=O)c3ccc4c(c3)NC(=O)CS4)CC2)cc1	?	24	18µM*	-1%	-4%	-1%
C=CCn1c(=O)/c(=C/c2ccc(Cl)cc2)s/c1=C(\C#N)c1nnc2n1CCCCC2	6.5µM*	-79*	21µM*	.	21%	?
CCOC(=O)C(=O)N(C)c1c(CC)nc2c(OCc3ccc(OC)cc3)cccn12	-21%	20	?	.	.	.
COC(=O)c1ccc(NC(=S)NCCC2=CCCCC2)cc1	-23%	59	-12%	?	0%	-1%
COc1ccccc1S(=O)(=O)N(C)C[C@H]1Oc2cc(C#CCC3CCCC3)ccc2S(=O)(=O)N([C@H](C)CO)C[C@H]1C	8.2µM*	-9	13µM*	.	.	.
CC(C)(C)c1nnc(N/N=C/c2ccccc2)n(N)c1=O	?	-7	-1%	?	?	22%
CC(=O)Nc1ccc2[nH]c(C)cc(=O)c2c1	-26%	15	8%	-10%	-4%	-2%
CCOC(=O)Cc1ccc(NC(=O)NCc2ccc3c(c2)CCN3C(=O)CC)cc1	-4%	.	-17%	.	.	.
O=[N+]([O-])c1cc2oc3c(c2c(C=NCc2ccccc2)c1O)CCCC3	15µM*	3	8.2µM*	0%	1%	12%
COCCNC(=S)N(CCc1c(C)[nH]c2ccccc12)Cc1ccco1	-16%	-9	-29%	-5%	10%	?
CCOc1ccc(/C=N/NC(=O)c2cc3c(OC)cccc3[nH]2)cc1	23µM*	?	18µM*	?	?	?
COc1cccc(CN(C)CCCn2cnc3c(SC)ncnc32)c1	-2%	23	-15%	.	.	.
CC(C)CN(C)c1ccc(/C=C2\C=Cc3ccccc32)cc1	2.5µM*	.	2.8µM*	.	.	.
Cc1cc(C)c2c(N)c(C(=O)N3CCc4ccccc4C3)sc2n1	29µM*	-12	?	?	?	?
O=C(O)c1ccccc1C(=O)Nc1c(-c2ccccc2)nc2ccccn12	8%	24	8%	11%	-3%	7%
CCOC(=O)CSc1nc2sc3c(c2c(=O)n1-c1ccccc1)CCC(C(C)(C)C)C3 (centres undefined)	?	.	-29%	.	.	.
Cc1ccc[n+](C(C)C(=O)c2ccc(-c3ccccc3)cc2)c1 (centres undefined)	5.2µM*	?	4.1µM*	8%	?	?
CCOC(=O)c1cnc2c(OC)cccc2c1N1CCN(c2ccccc2F)CC1	18µM*	.	18µM*	.	.	.
CN(C1CCCCC1)S(=O)(=O)c1ccc(C(=O)N2CCN(c3nc4ccccc4s3)CC2)cc1	15µM*	12	23µM*	4%	-4%	10%
CCOC(=O)c1c(C)c(-c2ccccc2)n(CC(=O)NC2CCCCC2)c1C	-10%	.	1%	.	.	.
CC(C)(C)C1CCC(CN2CCC(CN3C(=O)C(=O)NC[C@@H]3Cc3ccccc3)CC2)CC1 (some centres undefined)	?	-56*	?	.	?	-6%
COc1ccc(C(=O)N/N=C/c2c(CO)cnc(C)c2O)cc1	23µM*	33	5.8µM*	?	-10%	-4%
SMILES	DT40 TDP1 no CPT	IL1B secr inh	TDP1 cell CPT	BCR signal inh	SW480 rerep	MCF10A rereplic
Cc1ccc(NC(=O)c2nc[nH]c2C(=O)NCCCCCNC(=O)OC(C)(C)C)cc1	16µM*	-62*	?	-1%	-3%	?
c1coc(C2=NC(c3ccco3)C(c3ccco3)N2)c1 (centres undefined)	-27%	-14	?	.	-7%	5%
COc1ccc(/C=N/NC(=O)c2[nH]c3ccc(Br)cc3c2-c2ccccc2)c(C(=O)O)c1OC	-12%	30	-5%	?	1%	26%
COc1cccc(NC(=O)c2ccccc2NS(C)(=O)=O)c1	21µM*	15	?	?	5%	-1%
O=[N+]([O-])c1ccc(O)c(/C=N/Nc2ncnc3c2cnn3-c2ccccc2)c1	3.7µM*	202	3.7µM*	?	2.3µM*	-16%
CN1CCN(c2ccc(S(=O)(=O)N3CCOCC3)cc2NC(=O)CSCc2ccccc2)CC1	5%	?	?	0%	-11%	4%
CC(C)OC(=O)CN1C(=O)S/C(=C/c2ccc(N3CCCCC3)o2)C1=O	20µM*	-104*	16µM*	2%	?	26%
Cc1ccc(N2CCN(CCc3nc4cc(NS(C)(=O)=O)ccc4n3C)CC2)cc1	?	0	-28%	?	-3%	17%
O=C(CSc1nnc(-c2ccc(Cl)cc2)n1CC1CCCO1)NC1CCS(=O)(=O)C1 (centres undefined)	18%	5	-1%	14%	?	1.2µM*
CS(=O)(=O)c1ccccc1C(=O)Nc1cc(Cl)ccc1-n1cncn1	0%	-1	-5%	-6%	-1%	-6%
CCN1CCN(Cc2c3ccccc3cc3ccccc23)CC1	?	-86*	?	-1%	-1%	8%
COc1ccc2[nH]c3c(c2c1)CCN1C(=O)C(CC(=O)NC(C)(C)C)C[C@H](C(=O)N(C(C)C)C(C)C)[C@@]31C (some centres undefined)	?	-11	?	-2%	1%	-2%
COc1ccccc1CC(=O)Nc1cc(S(=O)(=O)N2CCOCC2)ccc1N1CCOCC1	-4%	0	-22%	-1%	-5%	-4%
Cc1ccc(S(=O)(=O)N2CCSC2c2ccco2)cc1 (centres undefined)	18µM*	-11	1%	-1%	-8%	-3%
CC1=C(C(=O)Nc2ccccc2C)C(c2cccnc2)n2nc(SCc3ccccc3F)nc2N1 (centres undefined)	-23%	.	-17%	.	.	.
CCc1ccccc1C1=CC(=O)C[C@H](c2ccc(OC)cc2)C1	-3%	1	1%	0%	-3%	14%
NC(=O)CC(NC(=O)Cc1ccc(Br)cc1)c1ccc(NCc2ccc(F)c(F)c2)c([N+](=O)[O-])c1 (centres undefined)	?	-19	16µM*	-5%	2%[9.22 µM]	?
